Compound activity from PubChem.
Only some compounds are listed: those with a hit (about 5.4% of all), similar ones and a draw of the others.
VACV Venus inh: qHTS for Stage-Specific Inhibitors of Vaccinia Orthopoxvirus: Venus Reporter Primary qHTS; Vaccinia virus Venus reporter expression, fluorescence; Potency, µM (doses to about 36.5 µM), for inactives: top-dose activity change, negative = inhibition, most hits filed as inhibitors; 330,000 tested, 0.46% active; calls by dose curve; tested in A549 cells; note: nearly all actives have a fitted effect of over 30% in size
Sm TGR inh: qHTS Assay for the Inhibitors of Schistosoma Mansoni Peroxiredoxins; Schistosoma mansoni thioredoxin glutathione reductase (TGR), Q962Y6; purified TGR, DTNB reduction, TNB absorbance 405 nm; Potency, µM (doses to about 114 µM), for inactives: at the highest dose activity change, negative = inhibition, hits mostly inhibitors; 360,000 tested, 3% active; AID 485364, 2010; active = well fitted inhibition curve with a large enough effect; inconclusive = small, poorly fitted or top-dose-only effect; inactive = no such curve, though single readings can be large or run the other way; note: nearly all actives have a fitted effect of over 60% in size
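First, TGR (20 nM dispensed) and NADPH were mixed with compound. Second, a 15 min room-temperature incubation followed. Third, further NADPH and then DTNB were added to start the reaction. Finally, TNB absorbance was monitored kinetically.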
FMDV antiviral: High Throughput Screening for Foot and Mouth Disease Virus Antivirals. 410,000 tested, 1.2% active. FMDV antiviral cell-based qHTS. Potency, µM (titrated, usually from 57.9 µM), without a hit: at the top dose activity change, negative = inhibition, hits mostly inhibitors. AID 1159524, 2015; calls by dose curve; tested in HEK293T cells; note: read-out not given here; nearly all actives have a fitted effect of over 45% in size
VACV mCherry inh: qHTS for Stage-Specific Inhibitors of Vaccinia Orthopoxvirus: mCherry Reporter Primary qHTS; 310,000 tested, 0.63% active; Potency, µM (doses to about 36.5 µM), for inactives: top-dose activity change, negative = inhibition, actives largely listed as inhibitors; Vaccinia virus mCherry reporter infection, fluorescence; calls by dose curve; tested in A549 cells; note: nearly all actives have a fitted effect of over 35% in size
MARV entry inh: qHTS for inhibitors of binding or entry into cells for Marburg Virus | 300,000 tested, 1.8% active | Potency, µM (top dose mostly 37.8 µM), without a hit: top-dose activity change, negative = inhibition, usual class: inhibitors | Marburg virus pseudotyped entry inhibition, cell reporter | AID 540276, 2011; calls by dose curve; tested in HEK293 cells
LASV entry inh: qHTS for Inhibitors of binding or entry into cells for Lassa Virus. Lassa virus pseudotype entry inhibition, cell reporter. Potency, µM (series often up to 37.9 µM), inactives show at the highest dose activity change, negative = inhibition, actives largely listed as inhibitors. 300,000 tested, 1.2% active; calls by dose curve; tested in HEK293 cells; note: nearly all actives have a fitted effect of over 50% in size
Starred values were filed as active, the others as inactive; i = inactive; u = inconclusive; x = no result shown; [ ] = remark or other dose. % is set by controls: 0 for no effect and ±100 for the full control effect; potency is the fitted concentration of half-maximal effect.

SMILES	VACV Venus inh	Sm TGR inh	FMDV antiviral	VACV mCherry inh	MARV entry inh	LASV entry inh
CCOc1ccc(S(=O)(=O)NCC(c2ccco2)S(=O)(=O)c2cccs2)cc1 (stereo unspecified)	-14.5%	0.1µM*	53.5%	i	x	u
C=CCn1c(SCC(=O)N2CCOCC2)nc2scc(-c3ccco3)c2c1=O	x	4.47µM*	-15.1%	x	-13.4%	10.3µM*
NC1=C(Br)C(=O)c2ncccc2C1=O	2.51µM*	x	3.98µM*	u	2.51µM*	u
Cc1cccc(NC2=NC(C)(C)N=C(N)N2)c1	1µM*	1.9%	-19.5%	u	u	u
O=C(Nc1ccc(N2CCN(C(=O)c3ccco3)CC2)cc1)c1cc(Br)ccc1Cl	u	0.3%	u	-28.6%	10µM*	u
CCCCCCCCCCCCCCCCn1cc[n+](CC(C)=O)c1	x	6.5%	u	x	x	x
O=C(CN(c1ccccc1)S(=O)(=O)c1ccccc1)NCCSc1nc2ccccc2s1	-14.6%	-19.5%	22.4µM*	x	u	-17.1%
CC(C)c1nc2ccc(C(=O)NCCCN3CCN(c4ccccc4F)CC3)cc2o1	-20.1%	-9.1%	-35.5%	-12.2%	x	1.0%[46.1 µM]
COc1ccccc1NC(=O)c1cc(-c2cc(OC)c(OC)c(OC)c2)nc2ccccc12	6.3%	3.1%	-22.5%	-16.3%	3.16µM*	u
Cc1ccc(-c2nnc(SCC(=O)N3CCCC3)o2)cc1C	-60.2%	-0.8%	2.9%	x	u	u
Cc1ccc(SCC(=O)NCc2ccco2)cc1	1.2%	u	27.8%	-13.5%	-10.5%	15.6%
Cc1sc2ncnc(NCc3cccs3)c2c1C	x	7.5%	14.1µM*	x	-15.0%	-9.6%
COc1ccc(NC(=O)c2oc3ccccc3c2NC(=O)c2cc(=O)c3ccccc3o2)cc1	-27.2%	4.5%	u	-25.6%	-3.0%[46.1 µM]	28.5%[46.1 µM]
COCCNCCOc1ccc(C)cc1[N+](=O)[O-]	-9.0%	-3.2%	-8.5%	-5.0%	-13.5%[46.1 µM]	-0.1%[46.1 µM]
CC(C)(C)c1ccc(C(=O)NCC(c2cccs2)S(=O)(=O)c2cccs2)cc1 (stereo unspecified)	-25.7%	35.5µM*	0.0%	-20.6%	x	u
COc1ccc(C(c2nnnn2Cc2ccccc2)N2CCN(c3nc4ccccc4s3)CC2)cc1 (stereo unspecified)	-22.8%	0.0%	-28.4%	x	u	11.2µM*
Cc1ccc(S(=O)(=O)Cn2nnnc2C(c2ccccc2)N2CCN(c3ccccc3)CC2)cc1 (stereo unspecified)	-4.9%	-34.8%	3.4%	-6.6%	u	-19.9%
Cc1ccc(C(C)C)c(OCCSc2nc(-c3ccccc3F)nc3cc(=O)[nH]n23)c1	-5.4%	2.3%	-29.2%	i	x	3.2%[46.1 µM]
CCC(=O)N1CCc2cc(S(=O)(=O)NC(C(=O)NCCc3ccc(OC)c(OC)c3)C(C)C)ccc21 (stereo unspecified)	-9.6%	-7.8%	0.4%	-14.9%	3.5%[46.1 µM]	3.6%[46.1 µM]
Cn1cc(/C=C/c2ccc3ccccc3n2)c2ccccc21	21.4%	x	x	-22.2%	x	x
Cc1ccc(S(=O)(=O)N2CCOCC2)cc1NC(=O)CSc1nnc2cc(C)c3ccccc3n12	-29.4%	2.9%	u	-14.7%	u	u
O=C(N/N=C/c1c(O)n(CCc2ccc(F)cc2)c(=O)[nH]c1=O)c1ccncc1	-5.7%	u	1.6%	1.0%	u	2.2%
COC(=O)/C(=C/c1ccco1)NC(=O)c1ccc(Br)o1	-8.8%	22.4µM*	28.0%	-7.9%	u	24.2%[46.1 µM]
Cc1cc(F)ccc1NC(=O)CS(=O)(=O)c1cccc2nsnc12	-5.4%	-5.0%	-18.6%	-10.1%	x	-0.5%[46.1 µM]
COC(=O)C1=CN(c2ccc(OC)cc2)C=C(C(=O)OC)C1c1ccc(C)c([N+](=O)[O-])c1	-19.3%	-1.1%	u	-2.2%	u	u
SMILES	VACV Venus inh	Sm TGR inh	FMDV antiviral	VACV mCherry inh	MARV entry inh	LASV entry inh
COc1cccc(/C=N/NC(=S)Nc2cccc(C(=O)O)c2)c1O	x	1.0%	u	x	5.8µM*	5.8µM*
CC(=O)Nc1nonc1-c1nnc(SCC(=O)N(C)c2ccccc2)n1C	-6.6%	-3.9%	3.7%	-0.5%	9.6%[46.1 µM]	-11.0%[46.1 µM]
CCN(CC)CC(O)Cn1c2ccccc2c2ccccc21 (stereo unspecified)	-14.0%	-6.5%	-25.7%	x	12.6µM*	u
O=Cc1ccccc1-n1cccn1	-7.0%	-10.5%	-11.8%	i	u	8.1%
Cc1[nH]n(-c2ccccc2)c(=O)c1C=Nc1ccc2[nH]c(=O)[nH]c2c1	-10.7%	9.8%	-13.7%	-8.8%	8.7%	5.7%
O=C(NCc1ccco1)C(c1ccccc1)N(Cc1cccnc1)C(=O)Cn1nnc2ccccc21 (stereo unspecified)	-9.8%	39.8µM*	-11.4%	x	8.8%[46.1 µM]	0.7%
Cc1cc(O)c(C(C)C)cc1N=Cc1cc([N+](=O)[O-])ccc1O	x	u	-12.1%	x	-3.0%	x
O=C(O)C1=C[C@H](c2ccc(F)cc2)C[C@H](OCc2ccc(CO)cc2)O1	-12.0%	35.5µM*	5.0%	i	x	x
CCC(=O)NC(c1cc(Cl)c2cccnc2c1O)C(C)C (stereo unspecified)	x	-5.9%	-25.2%	x	x	x
CCOC(=O)C1=C(C)OC(N)=C(C#N)C1c1cc2cc(C)ccc2nc1N1CCCCC1 (stereo unspecified)	-10.7%	3.55µM*	12.8%	i	u	-1.1%
O=S(=O)(/N=C(/Sc1ccc(Cl)cc1)c1ccccc1)c1ccccc1	-15.7%	x	x	-15.7%	x	x
C[C@H](NC(=O)c1[nH]cnc1C(=O)Nc1ccc(CNC(=O)OC(C)(C)C)cc1)C(=O)OCc1ccccc1	-24.6%	9.4%	17.8µM*	u	x	x
C=C1CCC[C@]2(C)C[C@H]3OC(=O)C(CNC(C)CCCC(C)C)[C@H]3CC12 (stereo partly specified)	7.08µM*	7.0%	-19.2%	u	u	u
COc1ccc(N2CCN(c3ncnc4c3cnn4-c3ccc(C)c(Cl)c3)CC2)cc1	-8.1%	3.6%	-1.1%	-1.0%	x	19.8%[46.1 µM]
C=C(C)COc1ccc(-c2[nH]ncc2Oc2ccc(OC)cc2)c(O)c1	u	22.6%	23.3%	14.1µM*	x	x
CCOc1ccc(NS(=O)(=O)c2ccc(NS(=O)(=O)c3cccs3)cc2)cc1	-5.9%	2.5%	20.8%	i	-12.5%[46.1 µM]	-6.7%
CCc1nc(OCc2ccco2)c2sc3nc4c(cc3c2n1)COC(C)(C)C4	-9.9%	10µM*	u	x	u	-26.1%
Cc1ccc2cc(C(c3nnnn3C3CCCC3)N3CCN(c4ccccc4)CC3)c(=O)[nH]c2c1 (stereo unspecified)	x	12.6µM*	-12.6%	x	u	-25.7%
